Source: PubChem BioAssay (NCI)
About 83,000 compounds went through this panel and 20% of them were active in at least one assay; those are over-represented in the sample as a whole.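 Single-concentration screen, 48 h exposure, 96-well plates. Endpoint: percent growth. Below 10 = active.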 Values without a mark were called inactive. Activity calls are given as the source filed them.

Assays:
Experiment in all cases: NCI-60 one-dose screen, 48 h (100 = growth as untreated, 0 = no growth, -100 = all killed)
Conditions in all cases: 10 µM unless noted
[1] = system: DU-145 prostate
[2] = system: K-562 leukemia
[3] = system: MALME-3M melanoma
[4] = system: MDA-MB-231 breast
[5] = system: RXF 393 renal
[6] = system: SF-268 CNS
[7] = system: SF-295 CNS
[8] = system: SF-539 CNS
[9] = system: UACC-257 melanoma
[10] = system: M14 melanoma
[11] = system: HCT-15 colon
[12] = system: HT29 colon
[13] = system: SNB-75 CNS
[14] = system: SNB-19 CNS
[15] = system: U251 CNS
[16] = system: PC-3 prostate
[17] = system: SK-MEL-5 melanoma
[18] = system: UACC-62 melanoma
[19] = system: LOX IMVI melanoma
[20] = system: SK-MEL-28 melanoma

## Clc1ccc(Nc2ncnc3c2sc2ncccc23)cc1
[1]
  growth: 20.2%
[2]
  growth: 46.6%
[3]
  growth: 65.6%
[4]
  growth: 63.9%
[5]
  growth: 32.9%
[6]
  growth: 23%
[7]
  growth: 19.1%
[8]
  growth: 6.42% (active)
[9]
  growth: 41.6%
[10]
  growth: -21.5% (active)
[11]
  growth: 47.3%
[12]
  growth: 38.1%
[13]
  growth: 47.9%
[14]
  growth: 26.3%
[15]
  growth: 28%
[16]
  growth: 54.5%
[17]
  growth: 23.4%
[18]
  growth: 11.4%
[19]
  growth: 12.2%
[20]
  growth: 74.9%

## Cc1nc2c(-c3cnc(N)nc3)nc(N3CCOCC3)nc2n1C(C)C
[1]
  growth: 13.4%
[2]
  growth: 12.6%
[3]
  growth: -19.2% (active)
[4]
  growth: 23.9%
[5]
  growth: -29.6% (active)
[6]
  growth: 9.06% (active)
[7]
  growth: -36.1% (active)
[8]
  growth: -42.2% (active)
[9]
  growth: -23% (active)
[10]
  growth: 4.2% (active)
[11]
  growth: 10.7%
[12]
  growth: 3.37% (active)
[13]
  growth: -38.8% (active)
[14]
  growth: 10.6%
[15]
  growth: 4.62% (active)
[16]
  growth: 14.4%
[17]
  growth: -21.2% (active)
[18]
  growth: -39.9% (active)
[19]
  growth: -1.69% (active)
[20]
  growth: -10.1% (active)

## NC(=O)Nc1ccc2ncnc(Nc3cccc(O)c3)c2c1
[1]
  growth: 90.4%
[2]
  growth: 103%
[3]
  growth: 121%
[4]
  growth: 104%
[5]
  growth: 111%
[6]
  growth: 85.4%
[7]
  growth: 98.1%
[8]
  growth: 109%
[9]
  growth: 99.8%
[10]
  growth: 102%
[11]
  growth: 108%
[12]
  growth: 106%
[13]
  growth: 102%
[14]
  growth: 93.1%
[15]
  growth: 87.9%
[16]
  growth: 102%
[17]
  growth: 101%
[18]
  growth: 105%
[19]
  growth: 101%
[20]
  growth: 114%

## Cc1ccc(-c2nc3ccccc3c(=O)n2/N=C/c2cccc3ccccc23)cc1
[1]
  growth: 96.9%
[2]
  growth: 65.5%
[3]
  growth: 68.6%
[4]
  growth: 66.8%
[5]
  growth: 91.8%
[6]
  growth: 74.1%
[7]
  growth: 66.8%
[8]
  growth: 96.5%
[9]
  growth: 86.4%
[10]
  growth: 67.5%
[11]
  growth: 74.3%
[12]
  growth: 102%
[13]
  growth: 74.3%
[14]
  growth: 94.4%
[15]
  growth: 77%
[16]
  growth: 63.3%
[17]
  growth: 75.5%
[18]
  growth: 69.4%
[19]
  growth: 63.4%
[20]
  growth: 85.6%

## O=[N+]([O-])c1cc(F)c2cccnc2c1O
[1]
  growth: 121%
[2]
  growth: 109%
[3]
  growth: 103%
[4]
  growth: 99.5%
[5]
  growth: 148%
[6]
  growth: 106%
[7]
  growth: 110%
[8]
  growth: 91%
[9]
  growth: 115%
[10]
  growth: 88.5%
[11]
  growth: 92.1%
[12]
  growth: 111%
[13]
  growth: 86%
[14]
  growth: 93%
[15]
  growth: 91.9%
[16]
  growth: 96.6%
[17]
  growth: 90.2%
[18]
  growth: 92.9%
[19]
  growth: 84.7%
[20]
  growth: 135%

## COc1cccc(Cn2c(-c3nonc3NC(C)=O)nc3ccccc32)c1
[1]
  growth: 13.8%
[2]
  growth: 13.9%
[3]
  growth: 42.3%
[4]
  growth: 46.1%
[5]
  growth: -17% (active)
[6]
  growth: 59.5%
[7]
  growth: 15%
[8]
  growth: 36.7%
[9]
  growth: 52.7%
[10]
  growth: 14.1%
[11]
  growth: 34.9%
[12]
  growth: 21.5%
[13]
  growth: 10.1%
[14]
  growth: 71.3%
[15]
  growth: 27.1%
[16]
  growth: 21.4%
[17]
  growth: 28.4%
[18]
  growth: 45.2%
[19]
  growth: 50.2%
[20]
  growth: 57.3%

## O=C(Nc1ccc(Oc2ccc(Nc3nc4ccccc4s3)cc2)cc1)Nc1ccc(Cl)c(C(F)(F)F)c1
[1]
  growth: 9.51% (active)
[2]
  growth: 6.86% (active)
[3]
  growth: 2.78% (active)
[4]
  growth: -65.5% (active)
[5]
  growth: 8.85% (active)
[6]
  growth: 18.5%
[7]
  growth: 5.6% (active)
[8]
  growth: 9.29% (active)
[9]
  growth: -11.6% (active)
[10]
  growth: -4.56% (active)
[11]
  growth: 8.45% (active)
[12]
  growth: -10.9% (active)
[13]
  growth: 16.7%
[14]
  growth: 22.5%
[15]
  growth: 2.67% (active)
[16]
  growth: 3.08% (active)
[17]
  growth: -84.8% (active)
[18]
  growth: 1.63% (active)
[19]
  growth: -88.3% (active)
[20]
  growth: 25.3%

## C1=C\CCCCN2CC[C@H]3[C@H](CCCC/C=C\CCCN4C[C@@H](CCCCC/1)C[C@@H]3C4)C2
[1]
  growth: 93.9%
[2]
  growth: -19.5% (active)
[3]
  growth: 98.9%
[4]
  growth: 73.9%
[5]
  growth: -43.3% (active)
[6]
  growth: 73.8%
[7]
  growth: 51.3%
[8]
  growth: 31.3%
[9]
  growth: 84.7%
[10]
  growth: 1.72% (active)
[11]
  growth: 25.3%
[12]
  growth: 9.89% (active)
[13]
  growth: 44.3%
[14]
  growth: 106%
[15]
  growth: 72.3%
[16]
  growth: 76.7%
[17]
  growth: 71%
[18]
  growth: 92%
[19]
  growth: 65.5%
[20]
  growth: -90.3% (active)

## ClCc1cccc(CSc2ncnc3c2ncn3Cc2cccc(CCl)c2)c1
[1]
  growth: 50.4%
[2]
  growth: 14.2%
[3]
  growth: 41.7%
[4]
  growth: 12%
[5]
  growth: -20.2% (active)
[6]
  growth: 17%
[7]
  growth: 92%
[8]
  growth: 58.2%
[9]
  growth: 42.5%
[10]
  growth: -71.8% (active)
[11]
  growth: 20.7%
[12]
  growth: 13.2%
[13]
  growth: -13.8% (active)
[14]
  growth: 45.6%
[15]
  growth: -69.8% (active)
[16]
  growth: 49.8%
[17]
  growth: 20.2%
[18]
  growth: 6.23% (active)
[19]
  growth: -8.54% (active)
[20]
  growth: 27.4%

## COc1ccc2[nH]cc(C(c3ccc(Cl)cc3)N3CCCC3)c2c1 (stereo not given)
[1]
  growth: 101%
[2]
  growth: 90.2%
[3]
  growth: 72.8%
[4]
  growth: 94.6%
[5]
  growth: 82.9%
[6]
  growth: 92.5%
[7]
  growth: 94%
[8]
  growth: 98.2%
[9]
  growth: 91.9%
[10]
  growth: 95%
[11]
  growth: 89.7%
[12]
  growth: 102%
[13]
  growth: 90%
[14]
  growth: 105%
[15]
  growth: 92%
[16]
  growth: 74.8%
[17]
  growth: 88.5%
[18]
  growth: 92.5%
[19]
  growth: 90.7%
[20]
  growth: 111%

## COc1cc(-c2csc(NC(=O)Nc3cccc(C(F)(F)F)c3)n2)cc(OC)c1OC
[1]
  growth: 55.9%
[2]
  growth: 31.6%
[3]
  growth: 88.3%
[4]
  growth: 63.8%
[5]
  growth: 71.4%
[6]
  growth: 65%
[7]
  growth: 21.7%
[8]
  growth: 67.1%
[9]
  growth: 83.2%
[10]
  growth: 47.8%
[11]
  growth: 30.9%
[12]
  growth: 62.6%
[13]
  growth: 62.4%
[14]
  growth: 46.1%
[15]
  growth: 34.1%
[16]
  growth: 18.6%
[17]
  growth: 28.7%
[18]
  growth: 40%
[19]
  growth: 62.3%
[20]
  growth: 72.8%

## CC1=NOCC(=O)N1
[1]
  growth: 111%
[2]
  growth: 92.1%
[3]
  growth: 117%
[4]
  growth: 102%
[5]
  growth: 103%
[6]
  growth: 107%
[7]
  growth: 87.7%
[8]
  growth: 99.3%
[9]
  growth: 101%
[10]
  growth: 103%
[11]
  growth: 102%
[12]
  growth: 101%
[13]
  growth: 85.3%
[14]
  growth: 95.6%
[15]
  growth: 94.7%
[16]
  growth: 95.2%
[17]
  growth: 99.7%
[18]
  growth: 102%
[19]
  growth: 89.1%
[20]
  growth: 99.4%

## NS(=O)(=O)c1ccc(N2N=C(c3cccs3)CC2c2ccccc2O)cc1 (stereo not given)
[1]
  growth: -45% (active)
[2]
  growth: 4.59% (active)
[3]
  growth: 47.9%
[4]
  growth: -19.3% (active)
[5]
  growth: 27.1%
[6]
  growth: 7.15% (active)
[7]
  growth: 1.4% (active)
[8]
  growth: -23.5% (active)
[9]
  growth: 33.2%
[10]
  growth: 0.852% (active)
[11]
  growth: 4.16% (active)
[12]
  growth: -25.6% (active)
[13]
  growth: 30.5%
[14]
  growth: 63.3%
[15]
  growth: 0.571% (active)
[16]
  growth: 8.13% (active)
[17]
  growth: -29.1% (active)
[18]
  growth: 24.2%
[19]
  growth: 13.5%
[20]
  growth: 27.3%

## Cc1nc2ccc(Nc3nc(NCCN4CCOCC4)nc(Nc4ccc(F)cc4)n3)cc2n1Cc1ccccc1
[1]
  growth: 59.2%
[2]
  growth: 3.04% (active)
[3]
  growth: -41.7% (active)
[4]
  growth: 33.3%
[5]
  growth: 12%
[6]
  growth: 62.1%
[7]
  growth: -36.8% (active)
[8]
  growth: 29.8%
[9]
  growth: -65.3% (active)
[10]
  growth: -38.8% (active)
[11]
  growth: -0.585% (active)
[12]
  growth: -33.6% (active)
[13]
  growth: 50.6%
[14]
  growth: 78.7%
[15]
  growth: 28.7%
[16]
  growth: 71.5%
[17]
  growth: 14.2%
[18]
  growth: -24.8% (active)
[19]
  growth: 5.7% (active)
[20]
  growth: -67.2% (active)

## COc1cc(Nc2ccnc3ccc(Br)cc23)cc(OC)c1OC
[1]
  growth: 59.1%
[2]
  growth: 10.2%
[3]
  growth: 46.7%
[4]
  growth: 38%
[5]
  growth: 2.9% (active)
[6]
  growth: 47.6%
[7]
  growth: 25.6%
[8]
  growth: 12.7%
[9]
  growth: 38.2%
[10]
  growth: 14.3%
[11]
  growth: 30.6%
[12]
  growth: 14.2%
[13]
  growth: -4.34% (active)
[14]
  growth: 32.9%
[15]
  growth: 18.6%
[16]
  growth: 26.7%
[17]
  growth: 8.82% (active)
[18]
  growth: 30.4%
[19]
  growth: 32%
[20]
  growth: 58.3%

## Cc1cc(Cl)c2ccc(N(C)C)cc2n1
[1]
  growth: 113%
[2]
  growth: 88.7%
[3]
  growth: 108%
[4]
  growth: 102%
[5]
  growth: 95.5%
[6]
  growth: 102%
[7]
  growth: 100%
[8]
  growth: 106%
[9]
  growth: 97.4%
[10]
  growth: 100%
[11]
  growth: 94.9%
[12]
  growth: 102%
[13]
  growth: 82.7%
[14]
  growth: 95%
[15]
  growth: 92.8%
[16]
  growth: 101%
[17]
  growth: 102%
[18]
  growth: 101%
[19]
  growth: 96.9%
[20]
  growth: 101%
